Measurements reported in PubChem BioAssay (NCI).
This is part of a sample that, as a whole, favours compounds with a hit. Of some 83,000 tested, about 20% had one in any assay.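 Percent growth is the endpoint: 0 to 100 indicates growth inhibition (40 means 60% inhibition), 0 means no net growth, and negative values indicate cell death.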 Activity calls are given as the source filed them. The calls were made as follows: active = growth percent below 10; inactive = the rest.

Experiments:
Assay in all cases: NCI-60 one-dose screen, 48 h (100 = growth as untreated, 0 = no growth, -100 = all killed)
Details in all cases: 10 µM unless noted
[1] = test system: SK-MEL-2 melanoma
[2] = test system: EKVX NSCLC
[3] = test system: SN12C renal
[4] = test system: TK-10 renal
[5] = test system: ACHN renal
[6] = test system: CAKI-1 renal
[7] = test system: A498 renal
[8] = test system: CCRF-CEM leukemia
[9] = test system: MOLT-4 leukemia
[10] = test system: UO-31 renal

Measured: growth

COc1ccc2c(c1)sc1nc(-c3ccc(N(C)C)cc3)cn12
inactive: [1] 88.6% | [2] 101% | [3] 123% | [4] 132% | [5] 135% | [6] 86.2% | [7] 111% | [8] 71.2% | [9] 76.7%

COc1ccc(C2=NN(C(C)=O)C(c3c(C)nn(-c4ccccc4)c3N3CCOCC3)C2)cc1 (stereo unspecified)
inactive: [1] 106% | [2] 88.2% | [3] 91.9% | [10] 77.2% | [5] 95% | [7] 91.3% | [8] 95.4% | [9] 88%

COc1cnc2c(c1)C(=O)c1c-2n(CCCn2ccnc2)c(=O)c2cc(F)ccc12
inactive: [2] 11.4% | [3] 12.4%
active: [1] -19.1% | [10] -77.5% | [5] -72.6% | [7] -84.4% | [8] -0.897% | [9] -23.9%

Cc1ccc(N/N=C(/C(=O)c2ccc(Cl)cc2)c2nc(C)cc(=O)[nH]2)cc1
inactive: [1] 95.3% | [2] 91.5% | [3] 100% | [4] 136% | [5] 99.1% | [6] 113% | [7] 108% | [9] 98.6%
active: [8] -15.1%

COc1cc(/C=C/C(=O)CC(=O)/C=C/c2ccc(OC(=O)CCNC34CC5CC(CC(C5)C3)C4)c(OC)c2)ccc1OC(=O)CCNC12CC3CC(CC(C3)C1)C2
active: [8] -23.5% | [9] -25.1%
inactive: [1] 11.7% | [2] 21.6% | [3] 23.8% | [4] 70% | [5] 79.2% | [6] 49.1% | [7] 83.4%

CCOc1nc(-c2ccco2)n2nc(-c3ccco3)cc2n1
inactive: [1] 117% | [2] 95% | [3] 104% | [10] 91.1% | [6] 95.9% | [7] 83.5% | [8] 102% | [9] 114%

COc1ccc2c(c1)sc1nc(-c3ccc(Br)cc3)cn12
inactive: [1] 106% | [2] 113% | [3] 104% | [4] 133% | [5] 110% | [6] 96.4% | [7] 84.4% | [8] 109% | [9] 104%

O=C1C(=O)c2c(nc3ccc(Cl)cn23)-c2ccccc21
active: [1] -90.2% | [2] -95.6% | [3] -100% | [4] -86.3% | [5] -100% | [6] -95.4% | [7] -100% | [8] -49.6% | [9] -94.5%

COc1cc(C2CC(c3ccc(C)cc3)=NN2C=O)ccc1OCCN(C)C (stereo unspecified)
inactive: [1] 98.4% | [2] 90.1% | [3] 95.2% | [10] 64.5% | [5] 100% | [7] 92.4% | [8] 88.7% | [9] 77.8%

CCN(CC)CCNCC(=O)Oc1ccc(/C=C/C(=O)CC(=O)/C=C/c2ccc(OC(=O)CNCCN(CC)CC)c(OC)c2)cc1OC
inactive: [1] 10.7% | [4] 50.3% | [5] 16.8% | [6] 22% | [7] 51%
active: [2] 5.1% | [3] 4.14% | [8] -30.5% | [9] 0.439%

CCOC(=O)CCN(c1c(Cl)ssc1=O)C(C)C
inactive: [1] 96.4% | [2] 107% | [3] 114% | [4] 129% | [5] 118% | [6] 124% | [7] 106%
active: [8] -34.9% | [9] -14.5%

CN(C)c1ccc(-c2nc3ncc(Br)cc3o2)cc1
inactive: [1] 92.1% | [2] 78.4% | [3] 98.2% | [4] 140% | [5] 99.9% | [6] 109% | [7] 79.8% | [8] 77.1% | [9] 81%

CN1CCC[C@@H]1CCO[C@](C)(c1ccccc1)c1ccc(Cl)cc1
inactive: [1] 90.4% | [2] 69.3% | [3] 66.5% | [10] 36.9% | [6] 71% | [7] 88.1% | [8] 65.2% | [9] 67.7%

Cc1ccc2nc3c(n2c1)C(=O)C(=O)c1ccccc1-3
active: [1] -55.6% | [2] -89.6% | [3] -71.7% | [4] -62.4% | [5] -77.1% | [6] -83% | [7] -96.4% | [8] -12.8% | [9] -70.8%

COc1cc(/C=C/C(=O)c2c(C)n([O-])c3ccc(Cl)cc3[n+]2=O)cc(OC)c1OC
inactive: [1] 61.8% | [2] 65.8% | [3] 80.1% | [4] 103% | [5] 79.6% | [6] 107% | [7] 98.2%
active: [8] -34.2% | [9] -34.8%

COc1cnc2c(c1)C(=O)c1c-2n(CCCN2CCCC2)c(=O)c2cc(F)ccc12
inactive: [1] 23.1%
active: [2] 4.91% | [3] 9.02% | [10] -96.2% | [5] -67.7% | [7] -92.8% | [8] 0.937% | [9] -19.5%

N#CC(C#N)C(C#N)C#N
inactive: [1] 109% | [2] 99.7% | [3] 99.9% | [10] 89.1% | [5] 107% | [7] 99% | [8] 105% | [9] 96.4%

CCOc1cc(/C=C/C(=O)CC(=O)/C=C/c2ccc(OC(=O)CNCCN(CC)CC)c(OCC)c2)ccc1OC(=O)CNCCN(CC)CC
active: [1] 4.43% | [2] -38.1% | [3] -9.33% | [4] 7.64% | [5] -88.4% | [6] -30.9% | [7] -26.8% | [8] 4.21% | [9] -23.4%

CC(C)N(Cc1ccccc1)c1c(S)ssc1=S
active: [1] 7.27% | [2] 5.44% | [5] 5.95% | [6] -2.48% | [7] -7.36% | [8] -81.6% | [9] 0.0865%
inactive: [3] 11% | [4] 37.1%

CCOC(=O)C(Br)=P(c1ccccc1)(c1ccccc1)c1ccccc1
active: [8] -40.7%
inactive: [1] 98.8% | [2] 103% | [3] 101% | [4] 117% | [5] 104% | [6] 82.9% | [7] 109% | [9] 99.6%

COc1cnc2c(c1)C(=O)c1c-2n(CCCNC2=NCCS2)c(=O)c2cc(F)ccc12
inactive: [1] 90.7% | [2] 67.5% | [3] 36.7% | [10] 15.9%
active: [5] 6.18% | [7] -52.4% | [8] 0.88% | [9] 0.0786%

CNCCCn1c2c(c3ccc(F)cc3c1=O)C(=O)c1cc(OC)cnc1-2
active: [1] -9.66% | [2] -13.2% | [3] 6.91% | [10] -89.3% | [5] -57.2% | [7] -87.6% | [8] 1.24% | [9] -19.8%

COc1ccc2c(c1)[n+](=O)c(C(=O)/C=C/c1cc(OC)c(OC)c(OC)c1)c(C)n2[O-]
inactive: [1] 57.2% | [2] 61% | [3] 71.5% | [4] 120% | [5] 65.9% | [6] 105% | [7] 77.1% | [9] 13.2%
active: [8] -63.6%

Cn1cc(NC(=O)Nc2cc(C(=O)O)n(C)c2)cc1C(=O)O
inactive: [1] 97.8% | [2] 114% | [3] 89.6% | [4] 107% | [5] 104% | [6] 99.3% | [7] 109% | [8] 103% | [9] 85.9%

Nc1nc(NC2CC2)c2ncn(C3C=CC(CO)C3)c2n1 (stereo unspecified)
inactive: [1] 89.4% | [2] 115% | [3] 98.2% | [4] 96.4% | [5] 103% | [6] 90.4% | [7] 104% | [8] 97.3% | [9] 76.9%

OCc1n(Cc2ccc3ccccc3c2)cc[n+]1Cc1ccc2ccccc2c1
inactive: [1] 67.7% | [2] 83.3% | [3] 41.7% | [10] 83.5% | [7] 72.7% | [8] 34.2% | [9] 47.5%

CCCCCN(CCCCC)CCCNc1c2c(nc3ccc(Cl)cc13)CCCC2
inactive: [1] 13.4% | [2] 50.7% | [3] 49.9% | [4] 31.5% | [5] 40.8% | [6] 26.6% | [7] 38.4% | [8] 27% | [9] 27.8%

COc1ccc2nc(-c3ccc(Cl)cc3)cc(-c3nnc(SCC(=O)Nc4ccc(C(C)=O)cc4)n3-c3ccccc3)c2c1
inactive: [1] 91.5% | [2] 101% | [3] 114% | [10] 84.4% | [5] 108% | [7] 100% | [8] 108% | [9] 83%

Cc1cc2c(cc1C)[n+](Cc1ccc3ccccc3n1)cn2Cc1ccc2ccccc2n1
active: [1] -32% | [9] 7.97%
inactive: [2] 39.6% | [3] 15.2% | [10] 53.2% | [5] 56.5% | [7] 17.1% | [8] 15.1%

CCOc1cc(/C=C/C(=O)C(C(=O)/C=C/c2ccc(OC(=O)CNc3nc4ccccc4[nH]3)c(OCC)c2)C(=O)CNc2nc3ccccc3[nH]2)ccc1OC(=O)CNc1nc2ccccc2[nH]1
active: [2] -3.49% | [3] -22.9% | [5] -45.6% | [6] -12.2% | [7] -9.48% | [9] -27.5%
inactive: [1] 13.2% | [4] 31.8%
